Laboratory results taken from PubChem BioAssay (EPA / NIEHS).
Records with an inconclusive call do not appear. Activity calls are given as the source filed them. The calls were made as follows, unless noted: active = hit-call score of the fitted dose curve at least 0.9, where 1 is the maximum; inactive = score below 0.9.

Columns and labels:
[1] = ACEA_ER_80hr: ACEA Biosciences xCELLigence Real-Time Cell Analysis on Estrogen Receptor Agonism for Proliferation (AID 2282667; active = hit-call score of the fitted dose curve at least 0.9, where 1 is the maximum); conditions: T47D proliferation, impedance (xCELLigence), 80 h
In short: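 Estrogen-driven proliferation is captured as electrode impedance in T47D cells 80 h after compound addition. Test articles ran at 8 concentrations, 1:4 dilutions from 100 uM final, in two replicate plates.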

[2] = ATG_CRE_CIS: Attagene CIS-FACTORIAL HepG2 Assay for human cAMP Responsive Element (CRE) binding protein 3 (AID 2282926); conditions: HepG2 CRE cis-reporter, Attagene multiplexed mRNA; actives raise or lower the signal
In short: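 Liver-derived HepG2, transfected with a CRE-containing reporter panel, exposed 24 h; transcript levels sized and quantified by capillary electrophoresis of labelled amplicons; signal changes either way referenced to vehicle.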

[3] = target: CCAAT/enhancer-binding protein beta (Homo sapiens) (UniProt P17676); experiment: ATG_C_EBP_CIS: Attagene CIS-FACTORIAL HepG2 Assay for human CCAAT/Enhancer Binding Protein (C/EBP) beta (AID 2282927); conditions: HepG2 Attagene cis-factorial transcription factor reporter; actives raise or lower the signal
In short: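 RT-PCR/capillary electrophoresis fluorescence of reporter mRNA, 24 h post-dose, in HepG2 cells carrying transfected cis-promoter reporter units. Bidirectional curve fitting against DMSO baseline captures gain or loss of signal.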

[4] = ATG_CMV_CIS: Attagene CIS-FACTORIAL HepG2 Assay for human CMV (Internal Marker) (AID 2282928); conditions: HepG2 CMV promoter reporter, transcription factor profiling; actives raise or lower the signal;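 also: endpoint acts as a background internal control marker rather than a target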
In short: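 Reporter transcripts from transfected HepG2 cells are isolated after 24 h of chemical dosing, reverse-transcribed and amplified. Fragments labeled with 6-FAM are cut with HpaI and quantified by capillary electrophoresis; DMSO defines baseline.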

[5] = ATG_DR4_LXR_CIS: Attagene CIS-FACTORIAL HepG2 Assay for human Liver X Receptor (LXR), DR4 submotif (AID 2282929); conditions: HepG2 Attagene DR4 cis-reporter, mRNA transcription; actives raise or lower the signal
In short: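 Fluorescence intensity of labelled reporter cDNA fragments, separated by capillary electrophoresis, gives the signal. HepG2 cells bearing cis-regulated reporter constructs were treated 24 h; activity fitted bidirectionally relative to DMSO negative control.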

[6] = ATG_AP_1_CIS: Attagene CIS-FACTORIAL HepG2 Assay for human Activator Protein 1 (AP-1) (AID 2282931); conditions: HepG2 Attagene cis-factorial AP-1 reporter mRNA; actives raise or lower the signal
In short: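 Multiplexed HepG2 reporter assay, 24 h dosing. mRNA induction detected by RT-PCR plus capillary electrophoresis. Activity fitted in both directions against DMSO.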

[7] = ATG_AP_2_CIS: Attagene CIS-FACTORIAL HepG2 Assay for human Activator Protein 2 (AP-2) (AID 2282932); conditions: HepG2 AP-2 cis-reporter, Attagene transcription factor profiling; actives raise or lower the signal
In short: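 Assay in transfected HepG2 with promoter-regulated reporters, 24 h incubation after dosing. Signal is reporter mRNA fluorescence (RT-PCR, capillary electrophoresis), analysed for both increases and decreases relative to DMSO controls.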

[8] = target: Transcription factor E2F1 (Homo sapiens) (UniProt Q01094); experiment: ATG_E2F_CIS: Attagene CIS-FACTORIAL HepG2 Assay for human E2F Transcription Factor 1 (AID 2282935); conditions: HepG2 Attagene cis-reporter, E2F reporter RNA transcripts; actives raise or lower the signal
In short: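 In this cis-factorial format, endogenous factor activity drives transfected reporters in HepG2; transcripts collected at 24 h are quantified by fluorescence after RT-PCR and capillary separation.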

[9] = ATG_M_61_CIS: Attagene CIS-FACTORIAL HepG2 Assay for M61 Transcription Factor (Internal Marker) (AID 2282937); conditions: HepG2 Attagene CIS-FACTORIAL M61 internal marker reporter; actives raise or lower the signal
In short: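 Endogenous transcription factor activity in HepG2 is read through transiently transfected cis-element reporter units. After 24 h dosing, RNA undergoes reverse transcription, PCR and primer extension with 6-FAM before capillary electrophoresis; DMSO-referenced bidirectional fit.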

[10] = ATG_EGR_CIS: Attagene CIS-FACTORIAL HepG2 Assay for human Early Growth Response 1 (EGR1) (AID 2282938); conditions: HepG2 Attagene CIS-FACTORIAL EGR reporter mRNA; actives raise or lower the signal
In short: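 Activity is taken as induction or loss of reporter mRNA versus DMSO, fitted bidirectionally. Transcripts from cis-regulated reporter units in transiently transfected HepG2 were measured after 24 h by RT-PCR with capillary electrophoresis.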

[11] = ATG_M_19_CIS: Attagene CIS-FACTORIAL HepG2 Assay for M19 Transcription Factor (Internal Marker) (AID 2282939); conditions: HepG2 Attagene CIS-FACTORIAL M19 internal marker reporter; actives raise or lower the signal
In short: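 Transfect HepG2 with MRTU reporter library → dose chemical, 24 h → isolate total RNA, reverse-transcribe with oligo(dT) → PCR, 6-FAM label, HpaI cut (2 h, 37 C) → capillary electrophoresis. Bidirectional fit vs DMSO.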

[12] = ATG_ERE_CIS: Attagene CIS-FACTORIAL HepG2 Assay for Estrogen Response Element (ERE) (AID 2282940); conditions: HepG2 ERE cis-reporter, Attagene RNA transcript; actives raise or lower the signal
In short: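 Transient MRTU transfection of human HepG2; cis-element promoters; 24 h dosing; total RNA → RT (oligo dT) → PCR → 6-FAM primer extension → HpaI digest → CE fluorescence. Bidirectional fit, DMSO baseline.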

[13] = target: Hepatocyte nuclear factor 3-beta (Homo sapiens) (UniProt Q9Y261); experiment: ATG_FoxA2_CIS: Attagene CIS-FACTORIAL HepG2 Assay for human Forkhead box A2 (FOXA2) (AID 2282942); conditions: HepG2 cis-reporter transcription factor activity, 24 h; actives raise or lower the signal
In short: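 Reporter transcript induction is measured by fluorescence after capillary electrophoresis of RT-PCR products from HepG2 cells exposed 24 h. Cis-regulated reporter units report endogenous factor activity; curves fitted both directions against DMSO.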

[14] = target: Retinoic acid receptor alpha (Homo sapiens) (UniProt P10276); experiment: ATG_DR5_RAR_CIS: Attagene CIS-FACTORIAL HepG2 Assay for human Retinoic Acid Receptor Alpha (RARE), DR5 submotif (AID 2282934); conditions: HepG2 Attagene cis-factorial RARE DR5 reporter, mRNA; actives raise or lower the signal
In short: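 HepG2 cells transiently transfected with multiplexed reporter units under cis (DR5 RARE) promoters, so endogenous transcription factor activity is measured. After 24 h compound exposure, reporter mRNA is quantified by RT-PCR with fluorescent labelling and capillary electrophoresis; bidirectional fitting versus DMSO.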

[15] = ATG_E_Box_CIS: Attagene CIS-FACTORIAL HepG2 Assay for human Enhancer Box (E-box) (AID 2282936); conditions: HepG2 E-box cis-reporter transcription, actives raise or lower the signal
In short: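 Measured 24 h post-dosing in HepG2 cells transfected with multiple cis-regulated reporter units, signal being reporter mRNA induction detected by fluorescent RT-PCR with capillary electrophoresis; gain or loss fitted against DMSO.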

[16] = ATG_Ets_CIS: Attagene CIS-FACTORIAL HepG2 Assay for human Erythroblast Transformation Specific (ETS) (AID 2282941); conditions: HepG2 ETS cis-reporter transcription, actives raise or lower the signal
In short: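 Bidirectional fit versus DMSO of reporter mRNA signal, detected by RT-PCR and capillary electrophoresis in HepG2 cells transiently transfected with cis-element reporters and dosed 24 h.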

[17] = ATG_FoxO_CIS: Attagene CIS-FACTORIAL HepG2 Assay for human Forkhead box O (FoxO) (AID 2282943); conditions: HepG2 Attagene cis-reporter, FoxO element, mRNA; actives raise or lower the signal
In short: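 HepG2 cells transiently transfected with cis-promoter-driven multiple reporter transcription units; 24 h after chemical dosing, reporter mRNA quantified by RT-PCR, fluorescent primer extension, HpaI digestion and capillary electrophoresis. Bidirectional fitting versus DMSO baseline.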

[18] = ATG_GATA_CIS: Attagene CIS-FACTORIAL HepG2 Assay for human GATA Binding Protein (AID 2282944); conditions: HepG2 GATA cis-element reporter, Attagene multiplex mRNA; actives raise or lower the signal
In short: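 Transient MRTU transfection, HepG2, 24 h compound exposure. Total RNA → oligo(dT) RT → PCR → 6-FAM primer extension → HpaI cut → CE. Bidirectional fit vs DMSO.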

[19] = ATG_BRE_CIS: Attagene CIS-FACTORIAL HepG2 Assay for human Bone Morphogenetic Protein (BMP) Response Element (BRE) (AID 2282933); conditions: HepG2 BMP response element reporter, Attagene transcription factor profiling; actives raise or lower the signal
In short: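 Transient MRTU transfection of human HepG2 liver cells; 24 h compound treatment; total RNA isolated, reverse-transcribed, PCR-amplified, 6-FAM labelled, HpaI-cut, capillary electrophoresis. DMSO = negative control/baseline, bidirectional fit.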

[20] = target: Aryl hydrocarbon receptor (Homo sapiens) (UniProt P35869); experiment: ATG_Ahr_CIS: Attagene CIS-FACTORIAL HepG2 Assay for human Aryl Hydrocarbon Receptor (Ahr) (AID 2282930); conditions: HepG2 AhR cis-factorial reporter transcription; actives raise or lower the signal
In short: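 HepG2 cells transiently transfected with cis-element-driven multiplexed reporter transcription units; endogenous transcription factor activity measured as reporter mRNA 24 h after dosing. RT-PCR, 6-FAM labelling, HpaI digestion, capillary electrophoresis; bidirectional fitting versus DMSO baseline.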

Measured: AC50

Chain of CCAAT/enhancer-binding protein beta (Homo sapiens) (P17676 whole entry, looked up): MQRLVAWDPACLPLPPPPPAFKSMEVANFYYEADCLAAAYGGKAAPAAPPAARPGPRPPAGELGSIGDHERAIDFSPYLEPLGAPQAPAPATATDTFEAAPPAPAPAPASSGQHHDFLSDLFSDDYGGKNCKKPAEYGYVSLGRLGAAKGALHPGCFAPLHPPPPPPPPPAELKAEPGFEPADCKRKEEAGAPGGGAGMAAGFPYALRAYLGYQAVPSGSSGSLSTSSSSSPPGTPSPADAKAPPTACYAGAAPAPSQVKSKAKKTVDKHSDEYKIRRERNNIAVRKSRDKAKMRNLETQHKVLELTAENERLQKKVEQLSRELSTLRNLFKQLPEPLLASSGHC
Chain of Transcription factor E2F1 (Homo sapiens) (Q01094 whole entry, looked up): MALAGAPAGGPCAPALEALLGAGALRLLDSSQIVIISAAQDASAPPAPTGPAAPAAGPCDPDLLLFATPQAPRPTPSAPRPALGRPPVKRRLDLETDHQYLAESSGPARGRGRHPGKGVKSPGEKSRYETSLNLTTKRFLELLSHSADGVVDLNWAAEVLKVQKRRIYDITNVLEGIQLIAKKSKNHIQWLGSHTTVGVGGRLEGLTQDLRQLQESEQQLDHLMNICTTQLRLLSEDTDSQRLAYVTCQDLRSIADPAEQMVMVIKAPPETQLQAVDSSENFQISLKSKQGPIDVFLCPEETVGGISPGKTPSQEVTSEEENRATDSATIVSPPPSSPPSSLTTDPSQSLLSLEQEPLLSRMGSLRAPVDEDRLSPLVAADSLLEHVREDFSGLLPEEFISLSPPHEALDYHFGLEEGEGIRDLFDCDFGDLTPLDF
Chain of Hepatocyte nuclear factor 3-beta (Homo sapiens) (Q9Y261 whole entry, looked up): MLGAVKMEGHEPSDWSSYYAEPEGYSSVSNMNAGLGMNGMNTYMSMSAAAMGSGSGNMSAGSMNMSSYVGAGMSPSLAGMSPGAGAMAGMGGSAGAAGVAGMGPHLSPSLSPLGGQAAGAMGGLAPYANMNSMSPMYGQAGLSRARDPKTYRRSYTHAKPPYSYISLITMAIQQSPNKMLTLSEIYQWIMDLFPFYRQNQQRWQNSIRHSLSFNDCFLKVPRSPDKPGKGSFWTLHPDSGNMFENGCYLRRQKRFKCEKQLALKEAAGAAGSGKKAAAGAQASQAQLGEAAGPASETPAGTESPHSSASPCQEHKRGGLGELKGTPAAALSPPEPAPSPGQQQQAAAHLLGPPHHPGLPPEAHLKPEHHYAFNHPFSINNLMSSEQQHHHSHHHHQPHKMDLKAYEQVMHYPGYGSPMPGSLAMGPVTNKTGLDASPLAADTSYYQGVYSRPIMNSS
Chain of Retinoic acid receptor alpha (Homo sapiens) (P10276 whole entry, looked up): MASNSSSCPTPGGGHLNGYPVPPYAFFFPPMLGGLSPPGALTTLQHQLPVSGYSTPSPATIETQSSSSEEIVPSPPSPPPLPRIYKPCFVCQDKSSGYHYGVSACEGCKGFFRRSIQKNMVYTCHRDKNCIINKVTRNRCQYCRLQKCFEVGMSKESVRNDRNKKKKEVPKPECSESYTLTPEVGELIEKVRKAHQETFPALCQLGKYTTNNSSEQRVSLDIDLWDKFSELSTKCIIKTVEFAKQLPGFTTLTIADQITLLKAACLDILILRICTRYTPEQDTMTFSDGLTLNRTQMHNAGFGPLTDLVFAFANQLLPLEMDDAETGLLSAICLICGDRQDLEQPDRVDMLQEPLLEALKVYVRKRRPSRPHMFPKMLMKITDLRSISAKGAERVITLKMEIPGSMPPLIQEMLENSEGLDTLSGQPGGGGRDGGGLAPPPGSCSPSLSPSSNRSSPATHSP
Chain of Aryl hydrocarbon receptor (Homo sapiens) (P35869 whole entry, looked up): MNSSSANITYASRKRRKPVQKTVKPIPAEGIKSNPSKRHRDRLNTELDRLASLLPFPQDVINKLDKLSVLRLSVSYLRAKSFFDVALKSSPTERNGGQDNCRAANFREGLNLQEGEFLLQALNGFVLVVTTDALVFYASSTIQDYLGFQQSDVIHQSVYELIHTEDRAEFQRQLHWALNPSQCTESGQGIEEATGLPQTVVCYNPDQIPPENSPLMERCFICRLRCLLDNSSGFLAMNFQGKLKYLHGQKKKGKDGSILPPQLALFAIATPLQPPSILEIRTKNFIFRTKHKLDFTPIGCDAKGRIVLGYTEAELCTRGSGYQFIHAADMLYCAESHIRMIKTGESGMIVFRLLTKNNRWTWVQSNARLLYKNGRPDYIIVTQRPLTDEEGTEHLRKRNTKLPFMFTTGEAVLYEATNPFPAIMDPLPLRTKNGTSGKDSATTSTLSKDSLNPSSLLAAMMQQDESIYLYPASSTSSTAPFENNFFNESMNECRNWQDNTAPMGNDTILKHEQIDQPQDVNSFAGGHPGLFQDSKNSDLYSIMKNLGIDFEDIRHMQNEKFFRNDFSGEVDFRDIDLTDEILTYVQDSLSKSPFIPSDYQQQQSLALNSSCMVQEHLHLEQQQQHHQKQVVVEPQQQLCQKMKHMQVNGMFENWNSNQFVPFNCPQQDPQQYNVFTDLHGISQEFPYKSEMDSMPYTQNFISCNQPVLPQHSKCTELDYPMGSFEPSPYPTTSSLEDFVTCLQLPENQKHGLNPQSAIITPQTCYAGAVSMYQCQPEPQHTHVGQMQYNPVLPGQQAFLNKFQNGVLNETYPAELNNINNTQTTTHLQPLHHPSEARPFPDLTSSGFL

CCc1occc(=O)c1O
not listed: [14] | [15] | [16] | [17] | [18] | [19] | [20]
inactive: all other assays above

O=C(OCCc1ccccc1)c1ccccc1
not listed: [6] | [19] | [20]
inactive: all other assays above

CCC(=O)C1CC(C(C)C)CC=C1C (stereo not drawn)
not listed: [19] | [20]
inactive: all other assays above

COC(=O)C=Cc1ccccc1
not listed: [16] | [18] | [20]
inactive: all other assays above

N#Cc1ccc(C(c2ccc(C#N)cc2)n2cncn2)cc1
not listed: [15] | [20]
inactive: all other assays above

C=CC(=O)NCOCCCC
not listed: [6] | [7] | [19] | [20]
inactive: all other assays above

CC(=O)c1ccccc1O
not listed: [6] | [16] | [20]
inactive: all other assays above

Nc1ccc(C(=O)O)cc1
active: [1] 50 µM
not listed: [14] | [17] | [20]
inactive: all other assays above

Oc1ccccc1Cc1ccccc1O
active: [5] 114 µM | [10] 72.5 µM | [12] 27.7 µM
not listed: [15] | [18] | [20]
inactive: all other assays above

CC=CC(=O)OCC(C)C
not listed: [20]
inactive: all other assays above

CC=C(C)C=CC=C(C)C
not listed: [7] | [14] | [20]
inactive: all other assays above

CCOC(=O)[C@H](O)[C@@H](O)C(=O)OCC
not listed: [9] | [17] | [20]
inactive: all other assays above

CCCCCCCO
active: [12] 30 µM
not listed: [18] | [20]
inactive: all other assays above

C=CCCCCCCCCO
not listed: [14] | [20]
inactive: all other assays above

O=C1CCCCCCCCCCCN1
active: [1] 53.3 µM
not listed: [6] | [7] | [8] | [9] | [15]
inactive: all other assays above

C=Cc1ccc(OC(C)=O)cc1
active: [4] 13.1 µM | [12] 35.9 µM
not listed: [6] | [19] | [20]
inactive: all other assays above

c1ccc2cnccc2c1
active: [20] 61.1 µM
not listed: [5] | [7] | [19]
inactive: all other assays above
